# The sample as a whole holds a higher share of hits than the screen did.
# SF-1 inh – inhibitors of human SF-1, primary screen, cell-based, CHO-K1, Gal4-SF-1 LBD, luciferase luminescence. AID 525, 2006. 0.55% of 65,000 active. CHO-K1 Gal4-SF-1 LBD luciferase reporter. inhibition, % at 10 µM;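 active = inhibition above the mean inhibition of all tested compounds plus 3 SD, cut at about 48% in these data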
# Target sequence (Q13285 whole entry, looked up, the tested form may be a part): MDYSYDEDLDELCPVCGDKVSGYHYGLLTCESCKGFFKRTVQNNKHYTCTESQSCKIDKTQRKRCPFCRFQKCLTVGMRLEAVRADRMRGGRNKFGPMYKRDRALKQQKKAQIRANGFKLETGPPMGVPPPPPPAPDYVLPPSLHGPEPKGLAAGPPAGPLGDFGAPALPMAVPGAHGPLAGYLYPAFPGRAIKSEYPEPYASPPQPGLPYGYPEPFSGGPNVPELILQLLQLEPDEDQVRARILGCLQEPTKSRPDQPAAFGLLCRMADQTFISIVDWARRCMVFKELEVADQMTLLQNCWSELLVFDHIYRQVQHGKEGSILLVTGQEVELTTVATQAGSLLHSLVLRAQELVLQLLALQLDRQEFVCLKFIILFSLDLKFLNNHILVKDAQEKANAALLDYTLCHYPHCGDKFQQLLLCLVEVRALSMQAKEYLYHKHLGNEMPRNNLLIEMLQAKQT
# Numbers stand for hits; . = inactive.
SMILES,SF-1 inh
Cc1c2ccncc2c(C)c2c1[nH]c1ccccc12,76
COc1ccc(C2C(C(=O)N3CCC4(CC3)OCCO4)c3cc(OC)c(OC)cc3C(=O)N2C)cc1 (centres undefined),.
COC(=O)N(c1ccccc1)P1(=S)OCCO1,.
COC(=O)c1ccc(N2C(=O)CC(N3CCC(n4c(=O)[nH]c5ccccc54)CC3)C2=O)cc1 (centres undefined),54
CC(C(N)=O)N1CC(c2ccccc2)CC1=O (centres undefined),.
C[C@]12CCC(=O)C=C1CCC1C2CC[C@@]2(C)C1CC[C@@]2(O)CC#N (some centres undefined),.
Cc1cccc(N2CCc3c2nc2ccccc2c3N)c1,.
Cn1ncnc2c(=O)n(C)c(=O)nc1-2,96
CN1C(=O)C(C2(C#N)CCCCC2)C(=O)N(C)C1=O,.
COCCn1cc(C(=O)N2CCC3(CC2)OCCO3)c2c3ccccc3n(C)c2c1=O,.
CCCCn1c(O)c(C=NCCN2CCCCC2)c(=O)[nH]c1=O,.
CCOc1cc2[nH]c(=S)n(CCCC(=O)N3CCC4(CC3)OCCO4)c(=O)c2cc1OCC,.
CCOP1(=S)Oc2cc3c(cc2C(C(=O)OC)(C(F)(F)F)O1)OCO3 (centres undefined),.
COc1cccc(-c2cc(C(F)(F)F)n3nc(C(=O)N4CCC5(CC4)OCCO5)cc3n2)c1,.
OC1(c2ccc(F)cc2)CC2CCC(C1)N2Cc1nnnn1C1CCCCC1 (centres undefined),.
O=C1C2CCN(CC2)[C@@H]1Cc1ccc2ccccc2c1O,.
CCC(=NCC1CCCO1)c1c(O)[nH]c(=O)[nH]c1=O (centres undefined),.
Cc1ccc2cc3cc(C(=O)N4CCC5(CC4)OCCO5)oc3nc2c1,.
C=CCn1c(O)c(C(C)=Nc2ccc(C(=O)OCC)cc2)c(=O)[nH]c1=O,.
CCCCn1c(O)c(C=NCCCN(CC)CC)c(=O)[nH]c1=O,.
CN1CCN(C(=O)COc2ccc(-c3nc4ccccc4s3)cc2)CC1,71
C=CCOC(=O)C1=C(C)OC(N)=C(C#N)[C@@]12C(=O)N(CC(N)=O)c1ccccc12,.
CC(C)NS(=O)(=O)c1ccc(OCC(=O)N2CCN(Cc3ccccc3)CC2)c(Cl)c1,.
O=P(CN1CCN(c2ccccc2)CC1)(N1CCCCC1)N1CCCCC1,.
C[C@@]1(CO)[C@H](O)CC[C@@]2(C)[C@H]1CC[C@H]1C[C@@H]3C[C@@]12CC[C@]3(O)CO,84
